Results: the supplement of paper PMC11383364
Where “and” joins values, the source holds several entries; their conditions need not be identical. Equal entries are not always repeated. ± gives the standard deviation of the averaged measurements.

Each compound was assayed on SUM149 (assay: percent difference in area under dose-response curve of relative cell number, RPMI vs HPLM; higher = drug relatively more effective in HPLM than RPMI (negative = less effective in HPLM)). Conditions: treatment time: 72 h; dose range: 10-point, 1 nM to 20 µM; media compared: RPMI vs HPLM.
Description: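 SUM149 triple-negative breast cancer cells, 500 cells/well in 384-well plates, were grown in RPMI or human plasma-like medium (HPLM) with 5% dialyzed FBS. They were pin-transferred with an anticancer plus metabolic-inhibitor library in 10-point dose series (20 µM to 1 nM). After 72 h, cells were fixed, stained with bisbenzimide and counted by Acumen plate cytometry. The AUC of relative survival vs dose was computed per medium, and the percent difference in AUC between RPMI and HPLM is reported.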
For `Cc1ccc(C(=O)N(CCCN)[C@@H](c2nc3cc(Cl)ccc3c(=O)n2Cc2ccccc2)C(C)C)cc1` [Ispinesib], the “percent difference in area under dose-response curve” value (from here on “percent difference in area”) was -43.4%.
For `CC(C)[C@H](C(=O)Nc1ccc(C(=O)NO)cc1)c1ccccc1`, the “percent difference in area” value was -15.2%.
`COc1cc([C@@H]2c3cc4c(cc3[C@@H](O[C@@H]3O[C@@H]5CO[C@@H](c6cccs6)O[C@H]5[C@H](O)[C@H]3O)[C@H]3COC(=O)[C@H]23)OCO4)cc(OC)c1O` [Teniposide] was tested, and the “percent difference in area” value was -42.7%.
In the case of `Cc1ccc([C@@H]2O[C@H](CO)[C@@H](O)[C@H](O)[C@H]2O)cc1Cc1ccc(-c2ccc(F)cc2)s1` [Canagliflozin], the “percent difference in area” value is reported as -4.56%.
In the case of `O=C(NC1CCNCC1)c1n[nH]cc1NC(=O)c1c(Cl)cccc1Cl`, the “percent difference in area” value is reported as -11.2%.
For `Cc1ccccc1C(C(=O)NC1CCCC1)N(C(=O)Cn1cnc2ccccc21)c1cccc(F)c1` (stereo not given), the “percent difference in area” value was -1.67%.
`CN(C)CCOc1ccc(/C(=C(/CCCl)c2ccccc2)c2ccccc2)cc1` [Toremifene_Citrate] was tested, and the “percent difference in area” value was 2.31%.
With `CN(N=O)C(=O)N[C@@H](C=O)[C@@H](O)[C@H](O)[C@H](O)CO` [Streptozotocin] the “percent difference in area” value was -5.59%.
`CC(C)(C)c1cc(C(=O)C(C#N)=NNc2cccc(Cl)c2)no1` was tested, and the “percent difference in area” value was -6.64%.
In the case of `COc1cccc2c1C(=O)c1c(O)c3c(c(O)c1C2=O)C[C@@](O)(C(C)=O)C[C@@H]3O[C@H]1C[C@H](N)[C@H](O)[C@H](C)O1` [Daunorubicin_HCl], the “percent difference in area” value is reported as -26.8%.
For `Cc1cc(Nc2cc(N3CCN(C)CC3)nc(/C=C/c3ccccc3)n2)n[nH]1`, the “percent difference in area” value was -2.84%.
`S=C(NCc1ccc2c(c1)OCO2)N1CCN(c2ncnc3c2oc2ccccc23)CC1` [Amuvatinib] was tested, and the “percent difference in area” value was 1.06%.
For `Cn1cc(-c2ccc3c(c2)CCN3C(=O)Cc2cccc(C(F)(F)F)c2)c2c(N)ncnc21`, the “percent difference in area” value was 4.03%.
For `Nc1ccn([C@@H]2O[C@H](CO)[C@@H](O)C2(F)F)c(=O)n1` [Gemcitabine], the “percent difference in area” value was -24.6 ± 5.4%.
`CCN1CCN(Cc2ccc(-c3cc4c(N[C@H](C)c5ccccc5)ncnc4[nH]3)cc2)CC1` was tested, and the “percent difference in area” value was -3.13%.
In the case of `Cc1cnc(-c2ccccc2C(C)C)nc1NCc1ccc(-n2ccnn2)cc1`, the “percent difference in area” value is reported as -3.5%.
`COc1ccc(C2=N[C@H](c3ccc(Cl)cc3)[C@H](c3ccc(Cl)cc3)N2C(=O)N2CCNC(=O)C2)c(OC(C)C)c1` [Nutlin3b] was tested, and the “percent difference in area” value was 2.03%.
For `O=C(Nc1cccnc1)N1CCC(Cc2cccc(Oc3ccc(C(F)(F)F)cn3)c2)CC1`, the “percent difference in area” value was -4.77%.
In the case of `CO[C@@H](C(=O)N1Cc2[nH]nc(NC(=O)c3ccc(N4CCN(C)CC4)cc3)c2C1)c1ccccc1` [Danusertib], the “percent difference in area” value is reported as -17.3%.
In the case of `CC(C)c1onc(-c2c(Cl)cccc2Cl)c1COc1ccc(/C=C/c2cccc(C(=O)O)c2)c(Cl)c1`, the “percent difference in area” value is reported as 7.59%.
For `CCCc1cc(-c2nc(-c3ccc(C)cc3)cs2)ccn1` [Fatostatin_A], the “percent difference in area” value was -2.81%.
In the case of `Nc1ccccc1NC(=O)c1ccc(CNC(=O)OCc2cccnc2)cc1` [Entinostat], the “percent difference in area” value is reported as -2.21%.
With `S=c1nc[nH]c2nc[nH]c12` [6_Mercaptopurine] the “percent difference in area” value was -31.7%.
With `C=CC(=O)N1CCC[C@@H](n2nc(-c3ccc(Oc4ccccc4)cc3)c3c(N)ncnc32)C1` the “percent difference in area” value was 7.26%.
In the case of `CCC[C@H](Nc1nc(-c2ccc(NC(=O)NCC)c(OC)c2)ncc1C)c1cccnc1`, the “percent difference in area” value is reported as -15.1%.
With `Clc1ccc(Nc2nnc(Cc3ccncc3)c3ccccc23)cc1` [Vatalanib_2HCl] the “percent difference in area” value was -4.56%.
`CC(C)C[C@H](NC(=O)CNC(=O)c1cc(Cl)ccc1Cl)B(O)O` was tested, and the “percent difference in area” value was -12.2%.
`CC1=CC(=O)c2ccccc2C1=O` [Menadione] was tested, and the “percent difference in area” value was -3.63%.
`CNC(=O)c1cc(COc2nnc(Nc3ccc(Cl)cc3)c3ccoc23)ccn1` [Telatinib] was tested, and the “percent difference in area” value was 2.16%.
`CC1=C(/C=C/C(C)=C/C=C/C(C)=C/C(=O)Nc2ccc(O)cc2)C(C)(C)CCC1` [Fenretinide] was tested, and the “percent difference in area” value was -3.15%.
In the case of `CC(=O)O[C@H]1C(=O)[C@@]2(C)[C@H]([C@H](OC(=O)c3ccccc3)[C@]3(O)C[C@H](OC(=O)[C@H](O)[C@@H](NC(=O)c4ccccc4)c4ccccc4)C(C)=C1C3(C)C)[C@]1(OC(C)=O)CO[C@@H]1C[C@@H]2O` [Paclitaxel], the “percent difference in area” value is reported as -45.1%.
For `c1ccc(Cn2c(-c3ccc(OC[C@H](C4CCNCC4)n4c(-c5ccccc5)nc5ccccc54)cc3)nc3ccccc32)cc1` [Deltarasin], the “percent difference in area” value was -7.63%.
With `CC1(C)CCC(c2ccc(Cl)cc2)=C(CN2CCN(c3ccc(C(=O)NS(=O)(=O)c4ccc(N[C@H](CCN5CCOCC5)CSc5ccccc5)c(S(=O)(=O)C(F)(F)F)c4)cc3)CC2)C1` the “percent difference in area” value was -1.13% and -0.0577%.
`O=C(Cc1ccc(-c2ccc(OCCN3CCOCC3)cc2)cn1)NCc1ccccc1` was tested, and the “percent difference in area” value was -13.1%.
For `CCNC(=O)c1noc(-c2cc(C(C)C)c(O)cc2O)c1-c1ccc(CN2CCOCC2)cc1`, the “percent difference in area” value was -30%.
`Cc1nccn1-c1ccc(Sc2cccc(C3(C(N)=O)CCOCC3)c2)cc1` was tested, and the “percent difference in area” value was -9.07%.
`Cc1nc(Nc2n[nH]c3c2CN(C(=O)N[C@H](CN(C)C)c2ccccc2)C3(C)C)c2sccc2n1` was tested, and the “percent difference in area” value was -62.7%.
For `CO[C@H]1C[C@@H]2CC[C@@H](C)[C@@](O)(O2)C(=O)C(=O)N2CCCC[C@H]2C(=O)O[C@H]([C@H](C)C[C@@H]2CC[C@@H](OP(C)(C)=O)[C@H](OC)C2)CC(=O)[C@H](C)/C=C(\C)[C@@H](O)[C@@H](OC)C(=O)[C@H](C)C[C@H](C)/C=C/C=C/C=C/1C` [Deforolimus], the “percent difference in area” value was 2.18%.
With `Cc1cc(/C=C/c2ccc3cc(N(C)C)ccc3[n+]2C)c(C)n1-c1ccccc1` [Pyrvinium_pamoate] the “percent difference in area” value was -34.5%.
For `Cc1ccc(NC(=O)c2ccc(CN3CCN(C)CC3)cc2)cc1Nc1nc(-c2cccnc2)cs1` [Masitinib], the “percent difference in area” value was -3.29%.
